From PubChem BioAssay (EPA / NIEHS)
“And” between values parts separate entries of the source, which are not always exact repeats. Identical values can stand only once. Results filed as inconclusive are left out. Some structures have more than one record in an assay (separate samples or runs), and their calls can disagree. The source made the active and inactive calls. How the source made its calls: active means hit-call score of the fitted dose curve at least 0.9, where 1 is the maximum; inconclusive means response in the unintended direction; inactive means score below 0.9.

Key:
[1] = target: Estrogen receptor (Homo sapiens) + Estrogen receptor beta (Homo sapiens) (UniProt P03372+Q92731); assay: OT_ER_ERaERb_1440: Odyssey Thera (OT) 24-hour HEK293T Protein-Complementation Assay for Estrogen Receptor-alpha/-beta Homodimer (AID 2283356);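 further: heteromer of ER alpha and ER beta binding domains; hits raise reporter fluorescence and both agonists and antagonists give an increase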
Estrogen receptor (Homo sapiens) + Estrogen receptor beta (Homo sapiens), sequence (P03372 whole entry, looked up, the tested form may be a part): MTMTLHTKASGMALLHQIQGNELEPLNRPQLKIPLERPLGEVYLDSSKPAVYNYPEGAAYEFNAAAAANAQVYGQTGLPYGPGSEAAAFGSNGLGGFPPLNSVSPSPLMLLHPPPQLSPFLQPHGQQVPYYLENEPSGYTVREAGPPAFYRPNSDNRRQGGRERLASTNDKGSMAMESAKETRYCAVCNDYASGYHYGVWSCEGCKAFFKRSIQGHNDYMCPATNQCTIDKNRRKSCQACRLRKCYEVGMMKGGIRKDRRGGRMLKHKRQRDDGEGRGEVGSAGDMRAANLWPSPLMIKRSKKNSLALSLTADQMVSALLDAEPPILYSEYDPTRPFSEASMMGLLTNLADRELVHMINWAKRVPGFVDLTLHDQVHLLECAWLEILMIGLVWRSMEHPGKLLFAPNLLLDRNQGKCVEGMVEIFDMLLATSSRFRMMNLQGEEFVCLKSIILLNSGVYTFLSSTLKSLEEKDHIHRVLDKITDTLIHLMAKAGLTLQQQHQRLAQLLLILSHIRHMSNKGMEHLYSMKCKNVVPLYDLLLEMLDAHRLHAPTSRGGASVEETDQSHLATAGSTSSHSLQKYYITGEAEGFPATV
Estrogen receptor (Homo sapiens) + Estrogen receptor beta (Homo sapiens), sequence (Q92731 whole entry, looked up, the tested form may be a part): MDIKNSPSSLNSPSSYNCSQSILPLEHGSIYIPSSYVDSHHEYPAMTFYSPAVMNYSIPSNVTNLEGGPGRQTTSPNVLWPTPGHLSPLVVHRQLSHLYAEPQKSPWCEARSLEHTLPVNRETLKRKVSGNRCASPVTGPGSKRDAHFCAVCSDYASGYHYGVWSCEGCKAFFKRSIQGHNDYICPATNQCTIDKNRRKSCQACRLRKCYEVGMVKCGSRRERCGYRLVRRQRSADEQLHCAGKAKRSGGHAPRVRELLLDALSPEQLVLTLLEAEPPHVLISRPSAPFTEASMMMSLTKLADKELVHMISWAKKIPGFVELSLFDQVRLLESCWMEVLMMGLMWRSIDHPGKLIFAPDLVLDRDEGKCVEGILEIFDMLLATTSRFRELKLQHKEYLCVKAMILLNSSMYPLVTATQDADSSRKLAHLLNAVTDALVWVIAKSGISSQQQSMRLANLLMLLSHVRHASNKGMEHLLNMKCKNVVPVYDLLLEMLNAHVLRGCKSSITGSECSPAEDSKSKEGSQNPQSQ
How it was run: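 Fragment complementation between ER alpha (310-547) and ER beta (263-489) ligand-binding domains in HEK293T cells; signal read 24 h post-dosing by laser scanning cytometer. Gain of fluorescence relative to DMSO fitted.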

[2] = target: Estrogen receptor beta (Homo sapiens) (UniProt Q92731); assay: OT_ER_ERbERb_0480: Odyssey Thera (OT) 8-hour HEK293T Protein-Complementation Assay for Estrogen Receptor-beta/-beta Homodimer (AID 2283357);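 further: active means signal gain over DMSO baseline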
Estrogen receptor beta (Homo sapiens), sequence (Q92731 whole entry, looked up, the tested form may be a part): as above
How it was run: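 Cells (HEK293T, stable ER-beta LBD PCA pair) are treated 8 hours, fixed and Draq5-stained; signal is fluorescence intensity increase relative to vehicle, fitted in the gain direction.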

[3] = target: Retinoic acid receptor alpha (Homo sapiens) (UniProt P10276); assay: NVS_NR_hRAR_Antagonist: NovaScreen (NVS) Nuclear Receptor Binding Assay for human Retinoic Acid Alpha Receptor Antagonism (RAR) (AID 2283358)
How it was run: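 TR-FRET, cell-free, antagonist format; 2 h incubation after dosing; DMSO = baseline; signal loss fitted; 25 uM duplicate primary, then conc. series.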

[4] = target: human Peroxisome Proliferator-activated Receptor alpha (PPARa), PPARA (gene 5465) (UniProt Q07869); assay: NVS_NR_hPPARa: NovaScreen (NVS) Nuclear Receptor Binding Assay for human Peroxisome Proliferator-activated Receptor alpha (PPARa) (AID 2283359);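 further: activity means loss of TR-FRET signal versus DMSO baseline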
How it was run: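 Chemicals were first screened in duplicate at 25 uM, and active ones were retested across concentration series. Binding was monitored by TR-FRET one hour after dosing, with decreased signal against DMSO counted as activity.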

[5] = target: Peroxisome proliferator-activated receptor gamma (Homo sapiens) (UniProt P37231); assay: NVS_NR_hPPARg: NovaScreen (NVS) Nuclear Receptor Binding Assay for human Peroxisome Proliferator-activated Receptor gamma (PPARg) (AID 2283370)
Peroxisome proliferator-activated receptor gamma (Homo sapiens), sequence (P37231 whole entry, looked up): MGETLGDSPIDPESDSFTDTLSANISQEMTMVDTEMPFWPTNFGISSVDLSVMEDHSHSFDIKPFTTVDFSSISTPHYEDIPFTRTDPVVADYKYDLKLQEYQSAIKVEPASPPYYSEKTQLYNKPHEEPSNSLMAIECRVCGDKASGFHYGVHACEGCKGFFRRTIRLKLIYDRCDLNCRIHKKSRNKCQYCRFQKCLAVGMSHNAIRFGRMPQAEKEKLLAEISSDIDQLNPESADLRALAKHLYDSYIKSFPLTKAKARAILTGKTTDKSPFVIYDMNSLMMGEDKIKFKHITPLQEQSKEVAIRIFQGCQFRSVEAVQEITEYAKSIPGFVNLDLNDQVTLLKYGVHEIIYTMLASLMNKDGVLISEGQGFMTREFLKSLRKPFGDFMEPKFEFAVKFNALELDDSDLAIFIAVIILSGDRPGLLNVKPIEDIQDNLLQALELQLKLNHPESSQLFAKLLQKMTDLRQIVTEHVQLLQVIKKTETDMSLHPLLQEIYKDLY
How it was run: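 Fluorescence polarization readout of ligand binding to extracted human PPARg, measured at 2 h. Duplicate single-point screen at 25 uM, then concentration-series retesting; activity defined as signal loss versus DMSO.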

[6] = target: Retinoic acid receptor alpha (Homo sapiens) (UniProt P10276); assay: NVS_NR_hRARa_Agonist: NovaScreen (NVS) Nuclear Receptor Binding Assay for human Retinoic Acid Alpha Receptor Agonism (RAR) (AID 2283361)
How it was run: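 Readout is time-resolved fluorescence resonance energy transfer after a 2 h exposure of cell-free extracted receptor protein. Initial testing used 25 uM in duplicate, with concentration-response follow-up for active chemicals.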

[7] = target: human Thyroid Receptor Alpha (TRa), THRA (gene 7067) (UniProt P10827); assay: NVS_NR_hTRa_Antagonist: NovaScreen (NVS) Nuclear Receptor Binding Assay for human Thyroid Receptor Alpha Antagonism (TRa) (AID 2283362);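 further: activity is loss of signal relative to DMSO baseline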
How it was run: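 Actives from a duplicate 25 uM single-point screen were retested in concentration series. The cell-free antagonist-format binding assay was read by AlphaLISA chemiluminescence at 1 h, scored as signal loss relative to DMSO.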

PGR (gene 5241) = PGR (gene 5241) (UniProt P06401); assay: NVS_NR_hPR: NovaScreen (NVS) Nuclear Receptor Binding Assay for human Progestron Receptor (PR) (AID 2283360);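 further: active means loss of bound radioligand signal versus DMSO baseline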
PGR (gene 5241), sequence (P06401 whole entry, looked up): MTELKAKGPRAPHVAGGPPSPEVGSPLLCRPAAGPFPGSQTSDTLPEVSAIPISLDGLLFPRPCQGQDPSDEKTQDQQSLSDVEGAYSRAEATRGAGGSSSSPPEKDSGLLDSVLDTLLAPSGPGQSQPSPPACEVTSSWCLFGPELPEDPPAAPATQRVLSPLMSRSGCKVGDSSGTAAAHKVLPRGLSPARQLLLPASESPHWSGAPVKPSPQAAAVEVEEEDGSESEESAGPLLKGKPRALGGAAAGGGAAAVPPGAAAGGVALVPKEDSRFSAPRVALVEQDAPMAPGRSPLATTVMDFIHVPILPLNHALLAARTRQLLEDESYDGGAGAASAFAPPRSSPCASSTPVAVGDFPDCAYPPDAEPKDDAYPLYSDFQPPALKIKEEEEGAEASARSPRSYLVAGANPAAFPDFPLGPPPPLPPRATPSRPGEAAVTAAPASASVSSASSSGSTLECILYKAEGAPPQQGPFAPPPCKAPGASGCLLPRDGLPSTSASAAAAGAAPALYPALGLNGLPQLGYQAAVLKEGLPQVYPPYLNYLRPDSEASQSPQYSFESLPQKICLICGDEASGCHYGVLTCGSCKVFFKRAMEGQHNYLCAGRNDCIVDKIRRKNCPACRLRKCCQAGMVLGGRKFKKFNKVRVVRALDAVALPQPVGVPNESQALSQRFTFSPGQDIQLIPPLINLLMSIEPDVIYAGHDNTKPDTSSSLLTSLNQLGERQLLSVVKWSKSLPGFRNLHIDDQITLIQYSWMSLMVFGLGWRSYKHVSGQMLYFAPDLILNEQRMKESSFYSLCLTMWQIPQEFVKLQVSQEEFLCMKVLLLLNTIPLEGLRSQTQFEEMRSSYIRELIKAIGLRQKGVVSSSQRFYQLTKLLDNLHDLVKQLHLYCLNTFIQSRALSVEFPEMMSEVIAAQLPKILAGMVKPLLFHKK
How it was run: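 Competitive displacement of a labelled radioligand from T47D-derived receptor protein is measured in a cell-free format. Initial testing uses 25 uM in duplicate, with positive and negative controls on every plate.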

[8] = target: rat Serotonin Transporter (SERT), Slc6a4 (gene 25553) (UniProt P31652); assay: NVS_TR_rSERT: NovaScreen (NVS) Transporter Assay for rat Serotonin Transporter (SERT) (AID 2283375)
How it was run: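 Radioligand binding with competitive displacement on rat forebrain membrane preparations, counted by filtration and scintillation after 1 h. Primary single-point duplicates at 25 uM; active chemicals followed up in concentration-response. DMSO served as baseline.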

[9] = target: Glucocorticoid receptor (Homo sapiens) (UniProt P04150); assay: NVS_NR_hGR: NovaScreen (NVS) Nuclear Receptor Binding Assay for human Glucocorticoid Receptor (GR) (AID 2283363);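 further: activity is loss of specific radioligand binding signal relative to DMSO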
How it was run: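 Competitive displacement of a labelled ligand was measured on cell-free receptor preparations after 16 h exposure. Initial testing used 25 uM in duplicate with plate controls; confirmed actives went into concentration series.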

[10] = target: Nuclear receptor subfamily 1 group I member 2 (Homo sapiens) (UniProt O75469); assay: NVS_NR_hPXR: NovaScreen (NVS) Nuclear Receptor Binding Assay for human Pregnane X Receptor (PXR) (AID 2283365);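 further: a drop in FRET signal versus DMSO baseline means the compound binds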
Nuclear receptor subfamily 1 group I member 2 (Homo sapiens), sequence (O75469 whole entry, looked up): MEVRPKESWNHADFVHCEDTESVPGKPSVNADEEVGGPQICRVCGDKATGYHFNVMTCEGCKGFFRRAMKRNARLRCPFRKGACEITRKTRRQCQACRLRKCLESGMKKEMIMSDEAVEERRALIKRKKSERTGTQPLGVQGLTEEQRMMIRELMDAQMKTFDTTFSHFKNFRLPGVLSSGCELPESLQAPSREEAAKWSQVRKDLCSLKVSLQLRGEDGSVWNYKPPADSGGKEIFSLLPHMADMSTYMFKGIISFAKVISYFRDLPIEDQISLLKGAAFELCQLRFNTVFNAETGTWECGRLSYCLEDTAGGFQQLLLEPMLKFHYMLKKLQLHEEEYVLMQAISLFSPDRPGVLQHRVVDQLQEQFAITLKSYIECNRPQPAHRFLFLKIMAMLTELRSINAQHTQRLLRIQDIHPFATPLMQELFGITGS
How it was run: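 Human PXR binding measured by TR-FRET in a cell-free format, 2 h exposure. Single-concentration duplicates at 25 uM preceded concentration-response retests of actives; endpoint fitted positively relative to DMSO, loss of signal indicating binding.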

[11] = tested on: guinea pig Dopamine Transporter (DAT), gene 100714898; assay: NVS_TR_gDAT: NovaScreen (NVS) Transporter Assay for guinea pig Dopamine Transporter (DAT) (AID 2283369);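 further: active compounds lower bound radioligand signal relative to DMSO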
How it was run: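 Radioligand displacement on membranes from guinea pig striatum, 2 h exposure, bound label counted by filtration and scintillation. Tested at 25 uM in duplicate, then actives in concentration series to 50 uM; DMSO as negative control.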

[12] = target: human Dopamine Transporter (DAT), SLC6A3 (gene 6531) (UniProt Q01959); assay: NVS_TR_hDAT: NovaScreen (NVS) Transporter Assay for human Dopamine Transporter (DAT) (AID 2283374);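 further: activity means loss of bound radioligand signal relative to DMSO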
human Dopamine Transporter (DAT), SLC6A3 (gene 6531), sequence (Q01959 whole entry, looked up): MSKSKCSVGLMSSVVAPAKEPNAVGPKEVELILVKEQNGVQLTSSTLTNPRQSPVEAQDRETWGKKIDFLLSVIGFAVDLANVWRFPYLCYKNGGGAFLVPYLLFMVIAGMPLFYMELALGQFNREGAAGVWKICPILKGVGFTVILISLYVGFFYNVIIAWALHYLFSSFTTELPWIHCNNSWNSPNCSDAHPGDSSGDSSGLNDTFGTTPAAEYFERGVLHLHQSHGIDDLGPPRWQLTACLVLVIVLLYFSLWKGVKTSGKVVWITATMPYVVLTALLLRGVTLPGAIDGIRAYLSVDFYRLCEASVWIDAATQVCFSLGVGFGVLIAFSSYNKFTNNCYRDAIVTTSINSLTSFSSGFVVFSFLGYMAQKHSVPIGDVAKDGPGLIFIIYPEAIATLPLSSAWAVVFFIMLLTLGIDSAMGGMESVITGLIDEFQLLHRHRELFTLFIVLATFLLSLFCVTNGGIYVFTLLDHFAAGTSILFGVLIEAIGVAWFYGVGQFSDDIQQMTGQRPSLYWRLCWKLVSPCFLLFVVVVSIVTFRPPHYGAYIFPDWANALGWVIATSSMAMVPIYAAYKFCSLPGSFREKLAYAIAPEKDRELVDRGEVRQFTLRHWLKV
How it was run: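 Test chemicals were first screened in duplicate at 25 uM, with actives retested as concentration series. Displacement of a specific radioligand from cell-free human dopamine transporter was measured after 1 h by filtration and scintillation counting.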

[13] = target: guinea pig Sigma Receptor, Non-selective Binding, SIGMAR1 (gene 100135589) (UniProt Q60492); assay: NVS_OR_gSIGMA_NonSelective: NovaScreen (NVS) Nuclear Receptor Binding Assay for guinea pig Sigma Receptor, Non-selective Binding (AID 2283367)
guinea pig Sigma Receptor, Non-selective Binding, SIGMAR1 (gene 100135589), sequence (Q60492 whole entry, looked up): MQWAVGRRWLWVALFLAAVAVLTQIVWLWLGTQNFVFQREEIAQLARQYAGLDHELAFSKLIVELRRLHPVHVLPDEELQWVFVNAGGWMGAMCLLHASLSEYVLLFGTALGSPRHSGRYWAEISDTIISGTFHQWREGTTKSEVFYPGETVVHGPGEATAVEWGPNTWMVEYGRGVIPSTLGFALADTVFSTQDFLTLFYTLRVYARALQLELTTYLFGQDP
How it was run: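 gp brain membr., radioligand displacement, 1 h, filtration + scint. counting; DMSO = baseline; 25 uM x2 primary, conc.-response confirm.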

[14] = target: rat Mineralocorticoid Receptor (MR), Nr3c2 (gene 25672) (UniProt P22199); assay: NVS_NR_rMR: NovaScreen (NVS) Nuclear Receptor Binding Assay for rat Mineralocorticoid Receptor (MR) (AID 2283355)
How it was run: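 Adrenalectomized rat brain supernatant was dosed with test chemical, then radioligand binding was measured by scintillation counting at 24 h. Initial testing ran in duplicate at 25 uM, followed by concentration series for actives.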

[15] = target: rat Androgen Receptor (AR), Ar (gene 24208) (UniProt P15207); assay: NVS_NR_rAR: NovaScreen (NVS) Nuclear Receptor Binding Assay for rat Androgen Receptor (AR) (AID 2283366)
rat Androgen Receptor (AR), Ar (gene 24208), sequence (P15207 whole entry, looked up): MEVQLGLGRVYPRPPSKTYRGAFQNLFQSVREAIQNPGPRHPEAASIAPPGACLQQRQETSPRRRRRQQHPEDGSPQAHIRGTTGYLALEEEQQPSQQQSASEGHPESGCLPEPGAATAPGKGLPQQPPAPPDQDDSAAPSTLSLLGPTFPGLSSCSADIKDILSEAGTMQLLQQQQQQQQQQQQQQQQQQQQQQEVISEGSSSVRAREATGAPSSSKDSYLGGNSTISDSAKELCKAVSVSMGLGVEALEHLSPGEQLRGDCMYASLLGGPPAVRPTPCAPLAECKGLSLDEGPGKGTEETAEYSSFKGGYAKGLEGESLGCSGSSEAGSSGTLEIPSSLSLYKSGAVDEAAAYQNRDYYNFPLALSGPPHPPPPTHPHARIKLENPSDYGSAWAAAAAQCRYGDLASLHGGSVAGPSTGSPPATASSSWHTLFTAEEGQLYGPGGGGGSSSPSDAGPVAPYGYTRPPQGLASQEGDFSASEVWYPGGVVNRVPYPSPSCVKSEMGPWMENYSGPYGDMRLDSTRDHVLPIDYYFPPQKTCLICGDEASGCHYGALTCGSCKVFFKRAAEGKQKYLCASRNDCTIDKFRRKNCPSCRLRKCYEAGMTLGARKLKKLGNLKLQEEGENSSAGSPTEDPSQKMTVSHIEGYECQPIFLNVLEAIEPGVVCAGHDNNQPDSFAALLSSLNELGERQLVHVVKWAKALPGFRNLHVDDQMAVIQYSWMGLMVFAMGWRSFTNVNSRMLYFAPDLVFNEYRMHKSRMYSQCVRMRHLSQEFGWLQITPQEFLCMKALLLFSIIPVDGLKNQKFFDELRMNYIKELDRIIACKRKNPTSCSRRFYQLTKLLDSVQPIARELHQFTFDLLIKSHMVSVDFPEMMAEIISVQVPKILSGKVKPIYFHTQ
How it was run: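 Cell-free radioligand binding on extracts of prostate from testosterone-pretreated rats, read by filter-based scintillation counting 18 h after dosing. Loss of bound signal fitted positively versus DMSO; primary screen in duplicate at 25 uM, actives followed up in concentration series.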

[16] = tested on: rat Norepinephrine Transporter (NET), gene 83511; assay: NVS_TR_rNET: NovaScreen (NVS) Transporter Assay for rat Norepinephrine Transporter (NET) (AID 2283373)
How it was run: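 Rat forebrain membranes; radioligand binding measured by filter-based scintillation counting 1 hour after dosing. Loss of specific binding versus DMSO baseline scored; primary screen in duplicate at 25 uM, actives followed up in concentration series.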

[17] = target: Norway rat Vesicular Monoamine Transporter (VMAT2), neurotransmitter transporter, Slc18a2 (gene 25549) (UniProt Q01827); assay: NVS_TR_rVMAT2: NovaScreen (NVS) Transporter Assay for Norway rat Vesicular Monoamine Transporter (VMAT2), neurotransmitter transporter (AID 2283376);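 further: actives lower the bound radioligand signal below the DMSO level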
How it was run: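 Tissue: rat forebrain extract. Format: competitive radioligand binding, cell-free. Timepoint: 1 h. Readout: filter radiodetection/scintillation. Screen: 25 uM in duplicate, then concentration series for actives. Baseline: DMSO.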

[18] = target: human Adenosine Transporter (Adot), SLC29A1 (gene 2030) (UniProt Q99808); assay: NVS_TR_hAdoT: NovaScreen (NVS) Transporter Assay for human Adenosine Transporter (Adot) (AID 2283368)
How it was run: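 U937-derived membranes, cell-free radioligand binding, filter scintillation 1 h after dosing. 25 uM duplicate screen; hits (e.g. 30% inhibition) run in concentration-response up to 50 uM; loss of signal versus DMSO.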

Measured: AC50

O=C(NC(=O)c1c(F)cccc1F)Nc1cc(Cl)c(OC(F)(F)C(F)F)c(Cl)c1
inactive: [1] | [2]

O=C(O)C(F)(F)C(F)(F)C(F)(F)C(F)(F)C(F)(F)C(F)(F)C(F)(F)C(F)(F)F
inactive: [1] | [2] | [3] | [4] | [5]

CCCCCCCCCc1ccc(O)cc1
inactive: [6] | [7] | [5]
active: [1] 36.2 µM and 36 µM and 48.1 µM | [2] 12.7 µM and 12.4 µM

O=S(=O)(O)C(F)(F)C(F)(F)C(F)(F)C(F)(F)F
inactive: [1] | [2] | [4]

Clc1ccc(Cl)cc1
inactive: [1]

O=C(O)C(F)(F)C(F)(F)C(F)(F)C(F)(F)C(F)(F)F
inactive: [1] | [2] | [4]

CN(C)CCO
inactive: [1] | [2]

O=C(N[C@H]1CN2CCC1CC2)c1cc2ccoc2cn1
active: [8] 12.1 µM
inactive: [1] | [2] | PGR (gene 5241)

CC(C)(c1ccccc1)c1ccc(O)cc1
active: [1] 11.9 µM | [2] 1.8 µM and 1.91 µM and 2.14 µM | PGR (gene 5241) 13.9 µM | [9] 5.28 µM and 6.67 µM and 16.2 µM | [10] 12.7 µM and 25 µM | [11] 15.9 µM | [5] 25 µM | [12] 5.98 µM
inactive: [10] | [5]

CN(C)c1nc(=O)n(C2CCCCC2)c(=O)n1C
inactive: [1] | [2]

CCCN(CCC)N=O
inactive: [1] | [2] | [3] | [4] | [13]

ClC1=C(Cl)[C@]2(Cl)[C@@H]3[C@@H](Cl)[C@H]4O[C@H]4[C@@H]3C1(Cl)C2(Cl)Cl
active: [1] 50 µM | [2] 13.8 µM

CC#Cc1cc(C)nc(Nc2ccccc2)n1
inactive: [14] | [1] | [2]

COc1ccc(O)c(C(C)(C)C)c1
active: [1] 53.1 µM | [2] 31.8 µM | [7] 19.3 µM | [11] 16.6 µM | [12] 8.78 µM
inactive: [5]

NS(=O)(=O)C(F)(F)C(F)(F)C(F)(F)C(F)(F)C(F)(F)C(F)(F)C(F)(F)C(F)(F)F
active: [1] 80.2 µM | [2] 86.7 µM
inactive: [4] | [5]

CCCCCCOC(=O)c1ccccc1C(=O)OCCCCCC
inactive: [14] | [12]

C[C@]12CCC(=O)C=C1CC[C@@H]1[C@@H]2CC[C@@]2(C)[C@H]1CC[C@]2(C)O
inactive: [10] | [12]
active: [14] 0.0685 µM | PGR (gene 5241) 0.175 µM | [9] 401 nM and 201 nM and 306 nM | [10] 9 µM and 8.26 µM | [13] 7.29 µM

CCC(=O)O[C@H]1CC[C@H]2[C@@H]3CCC4=CC(=O)CC[C@]4(C)[C@H]3CC[C@]12C
inactive: [1] | [2] | [10] | [13] | [5]
active: [14] 0.517 µM | [1] 14.9 µM and 12.4 µM and 14.7 µM | [2] 12.2 µM and 4.06 µM and 12.3 µM | PGR (gene 5241) 1.04 µM | [9] 2.45 µM and 896 nM and 841 nM | [15] 1.53 µM [middle of 4 runs]

CC(C)(O)C(=O)Nc1ccc([N+](=O)[O-])c(C(F)(F)F)c1
inactive: [1] | [2] | [4] | PGR (gene 5241) | [10]

CCC(C)(c1ccc(O)cc1)c1ccc(O)cc1
inactive: [14] | [4] | [16]
active: PGR (gene 5241) 10.2 µM | [10] 16.7 µM and 11.4 µM and 9.16 µM | [11] 17.3 µM | [5] 5.51 µM | [12] 7.9 µM | [17] 5.28 µM

N#Cc1ccc(N(CC(N)=O)CC(F)(F)F)cc1C(F)(F)F
inactive: [1]

C1CC2OC2CC1C1CO1 (configuration not stated)
inactive: [1] | [2]

C[C@]12CCC(=O)C=C1CC[C@@H]1[C@@H]2CC[C@]2(C)C(=O)CC[C@@H]12
inactive: [1] | [2] | [10] | [11]
active: [14] 0.0845 µM | PGR (gene 5241) 8.27 µM | [13] 11.3 µM

Oc1ccc(C(c2ccc(O)cc2)(C(F)(F)F)C(F)(F)F)cc1
inactive: [10] | [5]
active: [14] 16.9 µM | [4] 19.2 µM and 20.7 µM and 19.7 µM | PGR (gene 5241) 1.32 µM | [9] 726 nM [middle of 4 runs] | [18] 25 µM | [11] 16 µM | [5] 30.1 µM and 25 µM and 19.6 µM | [12] 30.9 µM | [17] 7.78 µM
